p53 reactivator – qHTS assay for re-activators of p53 using a Luc reporter | H1299 p53-A138V BP100-luciferase reporter, luminescence, 24 h | Potency, µM (series often up to 92.2 µM), hits mostly activators | 320,000 compounds, 0.063% hits; note: nearly all actives have a fitted effect of over 45% in size
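H1299 (p53-null), stable ts p53-A138V + BP100-Luc; 1000 cells/well, Opti-MEM/10% FBS; cpd 4 pt, 1:5; 24 h, 37 deg C, 5% CO2; detection reagent 10 min RT; luminescence.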
GLS inhibitor – qHTS for Inhibitors of Glutaminase (GLS); Glutaminase kidney isoform, mitochondrial (Homo sapiens), O94925; GLS enzymatic activity, qHTS titration; Potency, µM (top dose mostly 45.5 µM), usual class: inhibitors; 410,000 compounds, 0.21% hits; AID 624170, 2012
Target sequence (O94925 whole entry, looked up, canonical isoform): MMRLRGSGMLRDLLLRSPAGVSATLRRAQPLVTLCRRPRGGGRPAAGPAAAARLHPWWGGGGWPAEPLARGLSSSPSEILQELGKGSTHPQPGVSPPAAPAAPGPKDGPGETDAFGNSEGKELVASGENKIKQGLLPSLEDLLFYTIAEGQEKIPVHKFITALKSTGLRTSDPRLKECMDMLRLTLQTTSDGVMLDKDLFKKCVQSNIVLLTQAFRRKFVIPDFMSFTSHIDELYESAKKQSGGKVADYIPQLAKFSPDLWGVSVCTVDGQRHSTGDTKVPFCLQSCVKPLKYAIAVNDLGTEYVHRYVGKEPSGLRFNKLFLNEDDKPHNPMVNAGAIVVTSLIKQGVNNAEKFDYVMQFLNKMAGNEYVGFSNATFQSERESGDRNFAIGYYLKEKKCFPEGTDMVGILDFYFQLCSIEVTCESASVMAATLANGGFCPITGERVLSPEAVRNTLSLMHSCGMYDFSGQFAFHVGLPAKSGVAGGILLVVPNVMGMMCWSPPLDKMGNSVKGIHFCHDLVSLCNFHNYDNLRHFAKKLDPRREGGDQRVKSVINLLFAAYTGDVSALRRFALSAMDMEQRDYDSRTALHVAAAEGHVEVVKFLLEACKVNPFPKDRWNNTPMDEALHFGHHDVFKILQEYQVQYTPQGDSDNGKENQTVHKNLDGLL
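Read-out is an Amplex red fluorescence increase coupled through glutamate oxidase and HRP, measured before and after 30 min room-temperature incubation. hKGA is in 45 mM KH2PO4 (pH 8.2) with 0.02% Tween-20; glutamine added as 1mM solution.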
Tb PFK inh-1 – qHTS Assay to Find Inhibitors of T. brucei phosphofructokinase; T. brucei PFK, ADP-Glo luminescence; Potency, µM (doses to about 57.5 µM), actives largely listed as inhibitors; 330,000 compounds, 0.17% hits; note: nearly all actives have a fitted effect of over 60% in size
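Compounds were pin-transferred as a titration series up to 57 uM into substrate buffer (0.5 mM F6P, 0.1 mM ATP, pH 8.0), then 1.25 nM PFK was added and reactions ran 45 min before ADP-Glo detection.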
USP2a inh – qHTS Assay for Inhibitors of Ubiquitin-specific Protease USP2a Using CHOP2 as the Reporter; AID 463254, 2010; Potency, µM (top dose mostly 38.3 µM), hits mostly inhibitors; 330,000 compounds, 0.01% hits; Ubiquitin carboxyl-terminal hydrolase 2 (Homo sapiens), O75604; USP2 core, Ub-CHOP2 coupled fluorogenic reporter, 485/531
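USP2 core (10nM final) preincubated 30min RT with compound in 20mM Tris-HCl pH 8.0, 2mM CaCl2, 2mM beta-mercaptoethanol, 0.05% CHAPS; 25nM Ub-CHOP2 plus 25nM reporter substrate added, fluorescence (Ex485/Em531) read after 60min.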
TbPFK ATP – Tb PFK orthogonal confirmatory assay using ATP depletion (Kinase-Glo Plus) as an alternative measure of Tb PFK activity: Hit Validation; shares compounds with Tb PFK inh-1; Tb PFK enzyme, ATP depletion, Kinase-Glo Plus luminescence; Potency, µM (doses to about 57.5 µM); 1,100 compounds, 47% hits; calls by dose curve; note: nearly all actives have a fitted effect of over 60% in size
Tb PFK inh-2 – Inhibitors of T. brucei phosphofructokinase: Hit Validation | Potency, µM (top dose mostly 57.5 µM), most hits filed as inhibitors | 1,100 compounds, 41% hits | purified T. brucei PFK, ADP-Glo luminescence, 45 min | shares compounds with Tb PFK inh-1; note: nearly all actives have a fitted effect of over 60% in size
A number is an active result; 0 = inactive; ? = inconclusive; - = not tested or not shown. This is a sample that favours compounds with a hit; in the whole collection about 0.39% have one here. Unless noted, calls come from the whole dose curve; as a rule, active = well fitted curve in the direction sought with a large enough effect; inconclusive = small, poorly fitted or top-dose-only effect, or another doubt; inactive = no such curve, though single readings can be large; an effect the other way counts as inactive or inconclusive.

SMILES | p53 reactivator | GLS inhibitor | Tb PFK inh-1 | USP2a inh | TbPFK ATP | Tb PFK inh-2
O=C1C2CC=C(Cl)CC2C(=O)N1CCCCCCN1C(=O)C2CC=C(Cl)CC2C1=O (stereo not given) | 0 | 0 | ? | 0 | ? | ?
Cc1nnc(NC(=O)c2cccn(Cc3ccccc3)c2=O)s1 | - | 0 | - | - | - | -
O=C(Nc1ccc(Cl)c([N+](=O)[O-])c1)c1ccncc1 | 0 | 0 | ? | 0 | ? | ?
C[N+]1([O-])[C@@H]2CC[C@H]1CC(OC(=O)[C@@H](CO)c1ccccc1)C2 (stereo not given in full) | - | 0 | - | - | - | -
NC(=O)CCN1CCN(C(=O)c2ccc3nc(Cc4cccc(Cl)c4)oc3c2)CC1 | 0 | 0 | ? | 0 | 12µM | 27µM
COc1ccc(C(=O)Nc2nnc(CC(=O)N/N=C/c3ccc(O)cc3O)s2)cc1 | 0 | - | ? | 0 | 0 | ?
O=C(COc1ccc2ccccc2c1)NNC(=O)c1cccs1 | 0 | 0 | ? | 0 | 0 | ?
CCCCn1nnnc1C(CCSC)N1CCC2(CC1)C(=O)NCN2c1ccccc1 (stereo not given) | - | 0 | - | - | - | -
CC(C)n1c(N2CCN(S(=O)(=O)c3cccc([N+](=O)[O-])c3)CC2)nc2ccccc21 | ? | 0 | 0 | 0 | - | -
O=C(CN1CCCCC1)c1ccc2c(c1)OCO2 | 0 | 0 | 0 | 0 | - | -
Cc1cc(C)c2c(=O)n(CC(=O)Nc3cccc(F)c3)sc2n1 | 0 | ? | 7.57µM | 0 | ? | 4.78µM
Cc1nc(CCl)cc(=O)[nH]1 | 0 | 0 | 0 | 0 | - | -
CCOC(=O)c1cc2cc(OC)ccc2n1C1CCN(Cc2ccccc2)CC1 | - | 0 | - | - | - | -
CCc1nn2c(=O)c(F)c(N3CCNCC3)nc2s1 | - | 0 | - | - | - | -
O=C1CC2OCC=C3CN4CCC56c7ccccc7N1C5[C@H]2[C@H]3C[C@H]46 (stereo not given in full) (tested in a mixture with another compound) | - | 0 | - | - | - | -
CC(=O)Nc1cccc(NC(=S)Nc2ccc(F)c(Cl)c2)c1 | 0 | 0 | 21µM | 0 | ? | ?
C=CCN1C(=O)N/C(=C/c2ccc(C)o2)C1=O | 0 | 0 | 17µM | 0 | 17µM | ?
COc1ccc(NC(=O)CNc2cccc(C#N)c2)cc1Cl | 0 | 0 | ? | 0 | ? | ?
Cc1ccc(-n2c(/C=C/c3ccc(Br)s3)nc3ccccc3c2=O)cc1C | - | 0 | - | - | - | -
O=c1cc(-c2ccc(O)c(O)c2)oc2cc(O)cc(O)c12 | ? | ? | ? | 0 | 0 | ?
O=[N+]([O-])c1ccc(N2CC2)c([N+](=O)[O-])c1 | - | 0 | - | - | - | -
O=C(Nc1nnc(-c2ccccc2)s1)c1ccccc1O | ? | 0 | ? | 0 | 0 | ?
CC(=O)c1ccc2c(c1)OCO2 | 0 | 0 | 0 | 0 | - | -
CN(C)c1ccc(C(=S)N2CCN(c3ccc([N+](=O)[O-])cc3)CC2)cc1 | 0 | 0 | 12µM | 0 | 8.5µM | 13µM
Nc1c(C(=O)NC2CC2)sc2nc3c(c(-c4ccco4)c12)CC/C3=C/c1ccco1 | 0 | 1.8µM | 6.7µM | 22µM | ? | ?
SMILES | p53 reactivator | GLS inhibitor | Tb PFK inh-1 | USP2a inh | TbPFK ATP | Tb PFK inh-2
O=C(c1cccn(Cc2cccc(Cl)c2)c1=O)N1CCOCC1 | 0 | 0 | 24µM | 0 | 21µM | 24µM
c1ccc(-c2ccncc2)cc1 | 0 | 0 | 0 | 0 | - | -
O=C(COc1ccc(Cl)cc1Cl)Nc1ccc(S(=O)(=O)NC2=NCCCCC2)cc1 | 0 | 0 | 15µM | 0 | ? | 30µM
CCOC(=O)Cn1c(=N)n(CCOc2ccc(F)cc2)c2ccccc21 | 0 | 0 | 5.4µM | 0 | 3µM | 5.4µM
O=C(Cc1ccc(F)cc1)N/N=C/c1ccc(-c2ccc(Cl)c(C(=O)O)c2)o1 | 0 | 0 | ? | 0 | ? | ?
CCC1(CCCC(=O)c2ccc(F)cc2)C(=O)NC(=S)NC1=O | 0 | 0 | 0 | 0 | - | -
O=C(O)C1C2C=CC(C2)C1C(=O)Nc1ccc(Cl)c(Cl)c1 (stereo not given) | - | 0 | 21µM | 0 | 0 | 0
Cc1ccccc1NC(=O)CCl | 0 | 0 | 0 | 0 | - | -
O=C(O)c1cccc(-n2sc3ccccc3c2=O)c1 | ? | 8.9µM | 6µM | 0 | 15µM | 17µM
CCc1ccc(OCC(=O)N2CCN(CCc3ccccn3)CC2)cc1 | - | 0 | - | - | - | -
CNCc1ccccc1Sc1cc(O)ccc1O | 0 | ? | ? | 0 | 3.4µM | 8.5µM
CCN(CC)/[N+]([O-])=N/O | - | 0 | - | - | - | -
Cc1cccc(N2CCN(C(=O)Cn3sc4nc(C)cc(C)c4c3=O)CC2C)c1 (stereo not given) | 0 | 0 | 15.1µM | 0 | 0 | 0
CN1CCN(c2ccc(C(N)=O)cc2[N+](=O)[O-])CC1 | 0 | 0 | 0 | 0 | - | -
O=S1(=O)CCOC(CO)CN1Cc1ccc(Cl)c(Cl)c1 (stereo not given) | 0 | 0 | ? | 0 | ? | ?
CN1CCc2nc3sc(C(=O)NC4CC4)c(N)c3cc2C1 | 0 | 0 | 0 | 0 | - | -
O=[N+]([O-])c1c(Nc2ccc(O)cc2)cc(Cl)c2nonc12 | 0 | 0 | ? | 0 | 7.6µM | ?
NS(=O)(=O)c1cccc(NC(=O)COc2ccc([N+](=O)[O-])cc2)c1 | 0 | 0 | 7.6µM | 0 | 21µM | 13µM
O=[N+]([O-])c1ccc(CN2CCN(c3ccc(Cl)cc3)CC2)o1 | ? | 0 | 0 | 0 | - | -
Fc1ccc(CCNCc2ccc(Cl)c(Cl)c2)cc1 | 0 | 0 | ? | 0 | 15.1µM | 26.9µM
O=[N+]([O-])c1cc(F)c(N2CCCC2)cc1Br | ? | 0 | 0 | 0 | - | -
CCc1ccccc1NC(=O)c1cccn(Cc2ccccc2F)c1=O | - | 0 | - | - | - | -
C[C@]12C=CC(=O)C=C1CC[C@@H]1[C@@H]2CC[C@@]2(C)[C@H]1CC[C@]2(C)O | - | 0 | - | - | - | -
O=c1[nH]c2ccsc2c(=O)n1-c1ccc(F)c(Cl)c1 | 0 | 0 | ? | 0 | 0 | 0
O=C(COc1ccc(Cl)cc1)OCC(=O)c1ccc[nH]1 | 0 | 0 | ? | 0 | 0 | ?
COC(=O)C1=C(c2cccc(C#N)c2)C[C@@H]2CC[C@H]1N2C(=O)NCC1CC1 | ? | 0 | 0 | 0 | - | -
O=c1c2ccccc2sn1-c1nccs1 | 0 | 1.3µM | 8.5µM | 0 | ? | ?
O=C(Cc1c(-c2ccccc2)nc2ccc(Br)cn12)N1CCCC1 | - | 0 | - | - | - | -
O=C(Nc1ccc(Br)cc1C(=O)c1ccccc1)c1ccccc1 | - | 0 | - | - | - | -
